Here are results for 39 compounds from PubChem BioAssay (NCI).

About 83,000 compounds went through this panel and 20% of them were active in at least one assay; those are over-represented in the sample as a whole.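 How to read the values: 0–100, growth inhibition (40 = 60% inhibited); 0, no net growth; -100 to 0, cell death (-40 = 40% of starting cells died; -100 = all dead).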 Unmarked numbers belong to inactive results. The source made the active and inactive calls. Rule for the calls: active = growth percent below 10; inactive = the rest.

One experiment relates to SNB-19 CNS. Nature of the experiment: NCI-60 one-dose screen, 48 h (100 = growth as untreated, 0 = no growth, -100 = all killed). The following applies: 10 µM unless noted.
In the case of `O=C(Nc1ccc2c(c1)OCO2)C(=O)c1c[nH]c2cc(F)ccc12`, the growth is 85.1%.

`O=C(Nc1cccc(-n2cc(-c3ccncc3)c(-c3ccc(Cl)c(O)c3)n2)c1)Nc1cc(C(F)(F)F)cc(C(F)(F)F)c1`: the growth is 11.3%.

Consider `N/C(=N\C(N)=N\c1nc2ccccc2s1)c1ccncc1`, for which the growth is 69.5%.

`O=S(=O)(NCCNc1nccc(-c2c(-c3cccc(O)c3)nc3sccn23)n1)c1ccc(F)cc1`: the growth was 111%.

On to `CN1C(=O)N(C)C2C1NN=c1s/c(=C\c3cccnc3)c(=O)n12` (stereo not drawn), for which the growth is 81.4%.

For the compound `CN1CCN(Cc2ccc(NC(=O)c3cncc(C#Cc4cnc(N)c5ccncc45)c3)cc2C(F)(F)F)CC1`, the growth is 51.3%.

Take `O=C(Nc1ccncc1)C(=O)c1cn(S(=O)(=O)c2ccc(Br)cc2)c2ccccc12`: the growth is 64.6%.

As to `CN(C)CCCN(c1nc(C(Cl)(Cl)Cl)ns1)c1nc(C(Cl)(Cl)Cl)ns1`, the growth is 64.2%.

Turning to `COc1ccc(-c2nc3sc(-c4cc(OC)c(OC)c(OC)c4)nn3c2/C=C2/C(=O)Nc3ccc(F)cc32)cc1`, the growth was 11%.

On to `Cc1ccc(S(=O)(=O)NCCNc2cc(-c3cn(C(C)(C)C)nc3-c3cccc(O)c3)ccn2)cc1`, for which the growth was 84.4%.

As to `COc1cccc(/C=C2\Oc3cc(OCCCN4CCCC4)ccc3C2=O)c1`, the growth is 87.9%.

As for `COc1ccc(Nc2[nH]n3c(=O)cc(-c4ccccc4)nc3c2C(=O)Nc2ccc(C)cc2)c(OC)c1`, the growth was 56.3%.

Take `Cc1ccc(S(=O)(=O)c2nc(-c3ccccc3)oc2S(C)(=O)=O)cc1`: the growth is 60.9%.

As for `O=[N+]([O-])c1cccc(-c2nc3sccn3c2-c2ccnc(NCCCNS(=O)(=O)c3ccc(Cl)cc3)n2)c1`, the growth was 83.5%.

In the case of `CCC(=O)Oc1ccc(/C(=C(/C)Cc2cccc(OC)c2)c2ccc(OCCN(C)C)cc2)cc1`, the growth was 92.6%.

As to `COc1ccc(N2CCN(Cc3cc(C(=O)/C=C/c4c[nH]c5ccccc45)ccc3O)CC2)cc1`, the growth is 100%.

As to `COc1ccc(-c2nc(/C=C3/C(=O)Nc4ccc(F)cc43)c3ccccn23)cc1`, the growth was 101%.

Turning to `CCN(CC)c1ccc(/C=C2\Oc3ccc(O)c(I)c3C2=O)cc1`, the growth is 49.7%.

Regarding `N[C@H]1CN(C(=O)c2cc3cc(Br)c(F)c(F)c3[nH]2)C[C@@H]1O`, the growth is 96.6%.

Consider `COc1ccc(/C=C\c2cc(OC)c(OC)c(OC)c2)cc1OC(=O)c1cccc(Cn2cc(CCOC(=O)c3cccc(Cn4nnc5c4C(=O)c4ccccc4C5=O)c3)nn2)c1`, for which the growth was 28.6%.

As to `N[C@@H]1CCN(C(=O)c2cc3cc(Cl)c(F)c(F)c3[nH]2)C1`, the growth was 90.2%.

Take `CC(C)(C)Nc1c(-c2cccs2)nc2ncccn12`: the growth is 95.9%.

For `O=C1/C(=C/c2ccccc2)Oc2ccc(O)c(I)c21`, the growth was 99.1%.

On to `COc1ccc(OC)c(/C=C2\Oc3cc(OCCCN4CCCC4)ccc3C2=O)c1`, for which the growth was 82.1%.

Take `COc1ccc(S(=O)(=O)Nc2cc(/C=C\c3cc(OC)c(OC)c(OC)c3)cc(OC)c2OC)cc1`: the growth is 57.7%.

Regarding `COc1ccc(/C=C2\Oc3cc(OCCCN4CCCC4)ccc3C2=O)cc1`, the growth is 92.4%.

As for `FC(F)(F)c1ccccc1-c1cn2c(ccc3ccccc32)n1`, the growth was 83%.

Take `Cc1nn(-c2ccc(Cl)cc2)c2ncnc(N/N=C/c3cccc([N+](=O)[O-])c3)c12`: the growth was 96.4%.

With `c1ccc(Nc2nc(Nc3ccccc3)nc(Nc3ccccc3)n2)cc1`, the growth was 98.3%.

Consider `COc1ccc(-c2nc(N3CCCC3=O)sc2Br)cc1OC`, for which the growth is 93.8%.

Turning to `NC1N=C(SCC(=O)N2CCN(c3cc4c(cc3F)c(=O)c(C(=O)O)cn4C3CC3)CC2)NC(=O)/C1=C/c1ccc(Cl)cc1` (stereo not drawn), the growth was 99.7%.

In the case of `Clc1ccc(-c2nc3ccccc3s2)cc1Cl`, the growth is 93.6%.

For the compound `O=C(NS(=O)(=O)c1ccc2ccccc2c1)n1cc(-c2ccncc2)c(-c2ccc(Cl)c(O)c2)n1`, the growth is 109%.

On to `O=C(O)/C=C/C(=O)c1ccc(Cl)cc1`, for which the growth is 111%.

Take `CCCCN(CCCC)C(=O)CC`: the growth was 114%.

For `O=c1c2sc3ncccc3c2nnn1-c1ccccc1`, the growth is 93.6%.

In the case of `COc1ccc(/C=C2\Oc3cc(OCCCN4CCCC4)ccc3C2=O)c(OC)c1`, the growth is 74.4%.

As to `CCCCN(CCCC)c1ccc(C(=N)c2ccc(N(CCCC)CCCC)cc2)cc1`, the growth is -82.8% (active).

Turning to `CN1C(=O)N(C)C2C1NN=c1s/c(=C\C=C\c3ccccc3)c(=O)n12` (stereo not drawn), the growth is 57.9%.

A further experiment relates to U251 CNS. The description is as above. The following applies: 10 µM unless noted.
Regarding `O=C(Nc1ccc2c(c1)OCO2)C(=O)c1c[nH]c2cc(F)ccc12`, the growth is 58.4%.

Regarding `O=C(Nc1cccc(-n2cc(-c3ccncc3)c(-c3ccc(Cl)c(O)c3)n2)c1)Nc1cc(C(F)(F)F)cc(C(F)(F)F)c1`, the growth is -83.8% (active).

Consider `N/C(=N\C(N)=N\c1nc2ccccc2s1)c1ccncc1`, for which the growth is 71%.

For the compound `O=S(=O)(NCCNc1nccc(-c2c(-c3cccc(O)c3)nc3sccn23)n1)c1ccc(F)cc1`, the growth is 79.4%.

With `CN1C(=O)N(C)C2C1NN=c1s/c(=C\c3cccnc3)c(=O)n12` (stereo not drawn), the growth is 90.2%.

Consider `CN1CCN(Cc2ccc(NC(=O)c3cncc(C#Cc4cnc(N)c5ccncc45)c3)cc2C(F)(F)F)CC1`, for which the growth is 37.3%.

Regarding `O=C(Nc1ccncc1)C(=O)c1cn(S(=O)(=O)c2ccc(Br)cc2)c2ccccc12`, the growth was 42.7%.

For `CN(C)CCCN(c1nc(C(Cl)(Cl)Cl)ns1)c1nc(C(Cl)(Cl)Cl)ns1`, the growth was 27.4%.

In the case of `COc1ccc(-c2nc3sc(-c4cc(OC)c(OC)c(OC)c4)nn3c2/C=C2/C(=O)Nc3ccc(F)cc32)cc1`, the growth was -87.4% (active).

Turning to `Cc1ccc(S(=O)(=O)NCCNc2cc(-c3cn(C(C)(C)C)nc3-c3cccc(O)c3)ccn2)cc1`, the growth is 62.9%.

Turning to `COc1cccc(/C=C2\Oc3cc(OCCCN4CCCC4)ccc3C2=O)c1`, the growth is 75.6%.

In the case of `COc1ccc(Nc2[nH]n3c(=O)cc(-c4ccccc4)nc3c2C(=O)Nc2ccc(C)cc2)c(OC)c1`, the growth is 60.3%.

`Cc1ccc(S(=O)(=O)c2nc(-c3ccccc3)oc2S(C)(=O)=O)cc1`: the growth was 60.7%.

On to `O=[N+]([O-])c1cccc(-c2nc3sccn3c2-c2ccnc(NCCCNS(=O)(=O)c3ccc(Cl)cc3)n2)c1`, for which the growth is 87.8%.

Regarding `CCC(=O)Oc1ccc(/C(=C(/C)Cc2cccc(OC)c2)c2ccc(OCCN(C)C)cc2)cc1`, the growth is 71.3%.

Take `COc1ccc(N2CCN(Cc3cc(C(=O)/C=C/c4c[nH]c5ccccc45)ccc3O)CC2)cc1`: the growth is 95%.

Turning to `COc1ccc(-c2nc(/C=C3/C(=O)Nc4ccc(F)cc43)c3ccccn23)cc1`, the growth was 88.3%.

With `CCN(CC)c1ccc(/C=C2\Oc3ccc(O)c(I)c3C2=O)cc1`, the growth was 49.1%.

Turning to `N[C@H]1CN(C(=O)c2cc3cc(Br)c(F)c(F)c3[nH]2)C[C@@H]1O`, the growth is 95.9%.

On to `COc1ccc(/C=C\c2cc(OC)c(OC)c(OC)c2)cc1OC(=O)c1cccc(Cn2cc(CCOC(=O)c3cccc(Cn4nnc5c4C(=O)c4ccccc4C5=O)c3)nn2)c1`, for which the growth is 23.8%.

Turning to `N[C@@H]1CCN(C(=O)c2cc3cc(Cl)c(F)c(F)c3[nH]2)C1`, the growth is 86.2%.

On to `CC(C)(C)Nc1c(-c2cccs2)nc2ncccn12`, for which the growth is 104%.

On to `O=C1/C(=C/c2ccccc2)Oc2ccc(O)c(I)c21`, for which the growth is 93%.

In the case of `COc1ccc(OC)c(/C=C2\Oc3cc(OCCCN4CCCC4)ccc3C2=O)c1`, the growth is 74.2%.

Turning to `COc1ccc(S(=O)(=O)Nc2cc(/C=C\c3cc(OC)c(OC)c(OC)c3)cc(OC)c2OC)cc1`, the growth was 5.4% (active).

For the compound `COc1ccc(/C=C2\Oc3cc(OCCCN4CCCC4)ccc3C2=O)cc1`, the growth is 82.7%.

Turning to `FC(F)(F)c1ccccc1-c1cn2c(ccc3ccccc32)n1`, the growth is 88.5%.

Regarding `Cc1nn(-c2ccc(Cl)cc2)c2ncnc(N/N=C/c3cccc([N+](=O)[O-])c3)c12`, the growth is 82.3%.

Regarding `c1ccc(Nc2nc(Nc3ccccc3)nc(Nc3ccccc3)n2)cc1`, the growth was 91.4%.

As for `COc1ccc(-c2nc(N3CCCC3=O)sc2Br)cc1OC`, the growth is 96.7%.

Take `NC1N=C(SCC(=O)N2CCN(c3cc4c(cc3F)c(=O)c(C(=O)O)cn4C3CC3)CC2)NC(=O)/C1=C/c1ccc(Cl)cc1` (stereo not drawn): the growth is 99.8%.

`Clc1ccc(-c2nc3ccccc3s2)cc1Cl`: the growth was 86.9%.

`O=C(NS(=O)(=O)c1ccc2ccccc2c1)n1cc(-c2ccncc2)c(-c2ccc(Cl)c(O)c2)n1`: the growth was 84.5%.

Regarding `O=C(O)/C=C/C(=O)c1ccc(Cl)cc1`, the growth was 100%.

Take `CCCCN(CCCC)C(=O)CC`: the growth is 120%.

Take `O=c1c2sc3ncccc3c2nnn1-c1ccccc1`: the growth was 97.7%.

Take `COc1ccc(/C=C2\Oc3cc(OCCCN4CCCC4)ccc3C2=O)c(OC)c1`: the growth is 54.4%.

In the case of `CCCCN(CCCC)c1ccc(C(=N)c2ccc(N(CCCC)CCCC)cc2)cc1`, the growth was -92.9% (active).

In the case of `CN1C(=O)N(C)C2C1NN=c1s/c(=C\C=C\c3ccccc3)c(=O)n12` (stereo not drawn), the growth was 63.7%.
